The source of these data is ChEMBL document CHEMBL4513216, “Probing the Open Global Health Chemical Diversity Library for Multistage-Active Starting Points for Next-Generation Antimalarials” (ACS Infect Dis, 2020).

The campaign covered roughly 69,000 compounds. About 8,600 (12%) showed an effect of 50% or more. The full list was thinned out, with strong results kept by preference.

For the experiment, the system named is Plasmodium berghei. Put plainly: Screen against P. berghei liver stage (PbLuc), transformed with Luciferase, at 10uM. The note with it: tested at 10 uM. Type of experiment: functional, HepG2.
As for `COCCC(=O)NC(C)(C(N)=O)c1cccc(Cl)c1` (centres undefined), the INHIBITION was 26.4%.
Turning to `CCOCCNc1nc(-c2ccncc2)nc2c1CCNCC2`, the INHIBITION is -86.4%.
The same measure for `CC(C)C(O)CNC(=O)Nc1cnn(C(C)C)c1` (centres undefined): -4.73%; for `O=C(C1CCOC1)N1CCC2(CCN(Cc3nccs3)CC2)CC1` (centres undefined): 52%; for `CCN1CC2(CCNCC2)COc2ccccc2S1(=O)=O`: -0.79%.
The same measure for `O=C(NCCN1CCOCC1)c1ccn(COc2ccc(F)cc2)n1`: -8.9%; for `CCn1ncc2c1C(COCC1CC1)CN(S(=O)(=O)N(C)C)C2` (centres undefined): 35.1%.
As for `CCN1CC2(CNCCN(C(=O)Nc3ccccc3)C2)CC1=O` (centres undefined), the INHIBITION was found to be -80%.
Consider `CCc1ccc(C(=O)O)cc1S(=O)(=O)N(C)c1cccc(C)c1`, for which the INHIBITION amounted to 59.1%.
Consider `Cc1nn(CCC(=O)NC2CCS(=O)(=O)C2)c(C)c1Br` (centres undefined), for which the INHIBITION turned out to be -8%.
With `CCc1nc(CC(=O)N2CCn3c(CC)nnc3C2)cs1` the figure was -12.33%; with `Cc1cnc2n(c1=O)CC(C(=O)NC1CC1)CS2` (centres undefined), -14.6%; with `CC(C)(C)c1ccc(-c2n[nH]c3c2CN(CC2CCOC2)CC3)cc1` (centres undefined), 44.3%.
For `CN(CC(=O)N1CCCCC1c1nc(C(C)(C)C)cs1)C1CC1` (centres undefined), the INHIBITION stood at -19.9%.
For `CCc1c(C(=O)N2CCN(CC(N)=O)CC2)cnn1C(C)(C)C`, the INHIBITION is 53.8%.
With `Cc1nc(CN(CCS(C)(=O)=O)C(C)(C)C)no1` the figure was 12.9%; with `CNC(=O)CCc1cc(C2CCCCN2C)nc(C)n1` (centres undefined), -11.3%; with `CCn1cnnc1CNC(=O)N1CCN(C(C)C)CC1`, 21.5%.
The same measure for `Cc1cccc(N(CC(=O)N2CCCCC2)C(=O)C2CCCO2)c1` (centres undefined): -84.1%; for `c1cnn(CCN2CCOC(Cn3cccn3)C2)c1` (centres undefined): -59.4%.
With `CC(C)Oc1ncccc1CNC(=O)N1CCOCC1` the figure was 65.6%; with `CCN(CC)C(=O)[C@@H]1C[C@@H](N)CN1c1nc(N(C)C)nc(C)c1C`, 62.6%.
As to `COCc1cn(CC2CCN(Cc3cc(C)[nH]n3)CC2)nn1`, the INHIBITION is 26.7%.
The same measure for `CC(=O)NC1CCN(c2ccnc(C3CCNCC3)c2)CC1`: 2.55%; for `Cc1nc(N2C[C@@H](CN3CCCN(C)CC3)[C@@H](CO)C2)c2sccc2n1`: 26.6%; for `CCc1c(C(=O)N2CCCN(C(C)=O)CC2)cnn1C(C)(C)C`: 44.3%.
For the compound `Cc1nc(CN2CC3(CCN(c4nccs4)C3)CC2=O)cs1` (centres undefined), the INHIBITION is given as -3.52%.
With `CCCc1nc(CN(CC)Cc2ccc(O)c(C(=O)O)c2)no1` the figure was 14.3%.
The same measure for `Cn1c(=O)n(C)c2cc(NS(=O)(=O)Cc3ccccc3)ccc21`: 2.03%; for `CN1CCCN(C(=O)NCc2cccnc2-n2cccn2)CC1`: 52.3%; for `CCc1nn(C)c(Cl)c1CN1C[C@H](NC(=O)CCO)[C@@H](C(C)C)C1`: 14.8%.
For the compound `Cc1nc(CN2CCCC(NCc3ccc(Cl)s3)C2)no1` (centres undefined), the INHIBITION stood at 26.5%.
Regarding `COC(=O)C(C)(C)S(=O)(=O)c1ccc(Br)cc1`, the INHIBITION was -1.15%.
The same measure for `CCOC1CC2(CCN(Cc3nccn3C)CC2)C1`: -11.6%; for `CN(C)C(=O)C1CCCN1c1ccnc2ccsc12` (centres undefined): 1.75%; for `COCC(=O)N1CCc2nc(NC(C)C)nc(NC(C)C)c2CC1`: 48.4%.
As to `Cc1ccc(-c2cn(C3CCN(C(=O)[C@H]4CCCO4)CC3)nn2)cc1`, the INHIBITION was determined as 23.3%.
With `COc1ccc(CN2CCC=C(C(C)NC(C)=O)C2)cc1` (centres undefined) the figure was 83.2%.
With `CC(=O)NC(C)c1ccc(OCC2CC2)c(F)c1` (centres undefined) the figure was 26.8%; with `Cc1nc(Nc2nnc(C)s2)cc(C2CCCN2S(C)(=O)=O)n1` (centres undefined), 6.32%; with `O=C1CCC2(CCCN(CCc3ccccc3)C2)N1Cc1cccnc1` (centres undefined), 23.2%.
The same measure for `COc1ccc(C2(NC(=O)c3ccc(=O)n(C)n3)CCCC2)cc1`: 17.7%; for `Cc1nccc(C(=O)N2CCCC2c2c(C)nn(C)c2C)n1` (centres undefined): 7.08%.
Regarding `N#CC1COCCN1C(=O)c1ccc2[nH]ccc2c1` (centres undefined), the INHIBITION turned out to be 19.7%.
As to `CS(=O)(=O)N1CCN(Cc2cccs2)CC(C(N)=O)C1` (centres undefined), the INHIBITION was determined as 8.72%.
The same measure for `COc1ccc(C(N)=O)cc1NCc1nc(-c2cccs2)oc1C`: 68%; for `Cc1ccc(C(=O)O)cc1CNC(=O)CN1CC(C)(C)[C@@](C)(O)C1`: 28.7%; for `CC1(C(=O)NCCc2ccc(F)cc2)CCOCC1`: 54%.
The same measure for `CCOc1ccc(Cl)c(C(=O)N2CCN(CC(C)(C)O)CC2)n1`: 4.52%.
With `COc1cccc(S(=O)(=O)CCN2CCCN(C(C)=O)CC2)c1` the figure was 45.8%; with `CC(Cn1cccn1)n1cnc2ccc(F)cc2c1=O` (centres undefined), 35%; with `O=S(=O)(N[C@H]1CC[C@H]1NC1Cc2ccccc2C1)c1cccnc1`, 68.3%.
As for `CCc1cnc(N2C[C@@H]3C[C@H](C(=O)N(C)C)[C@H](C2)O3)nc1`, the INHIBITION is recorded as -46.9%.
The same measure for `c1ccc2c(Cc3nnc([C@H]4CCNC4)o3)c[nH]c2c1`: 65.6%.
